# Measured values reported in PubChem BioAssay.
# Activity calls are given as the source filed them. No rule for the calls is given here.
# Molecular target: L-lactate dehydrogenase (Plasmodium falciparum (isolate CDC / Honduras)) (UniProt Q27743)
# Assay: PfLDH activity inhibition – cell lysate, 3D7 strain, counter-screen for P. falciparum growth inhibition project (AID 2304);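 also: 0% = vehicle and 100% = reference inhibitor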
# Settings: P. falciparum 3D7 crude extract, LDH APAD/NBT absorbance; at 2 µM; hits give high values
# L-lactate dehydrogenase (Plasmodium falciparum (isolate CDC / Honduras)), sequence (Q27743 whole entry, looked up): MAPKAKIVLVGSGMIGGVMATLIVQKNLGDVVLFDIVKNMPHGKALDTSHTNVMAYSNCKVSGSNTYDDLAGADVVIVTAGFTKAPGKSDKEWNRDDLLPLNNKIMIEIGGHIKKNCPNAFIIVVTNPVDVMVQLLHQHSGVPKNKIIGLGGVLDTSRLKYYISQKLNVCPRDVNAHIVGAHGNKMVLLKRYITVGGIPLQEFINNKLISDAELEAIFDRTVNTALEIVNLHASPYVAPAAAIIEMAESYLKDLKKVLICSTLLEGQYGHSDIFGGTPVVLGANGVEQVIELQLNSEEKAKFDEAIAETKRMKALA
row,Structure (SMILES),inhibition
1,Cc1cc(-c2nc3ccc(C(=N)N)cc3[nH]2)c(C)cc1-c1nc2ccc(C(=N)N)cc2[nH]1,-1% (inactive)
2,O=C(Nc1ccc(Cl)cc1)Nc1cccc(-c2cc(CNCCc3ccccc3)oc2-c2ccncc2)c1,1% (inactive)
3,Cc1cc(O)c2c(c1)OC(C)(C)C=C2C1=CCN(Cc2ccccc2)CC1,-3% (inactive)
4,O=S(=O)(c1ccc(OCc2ccc(Cl)cc2)cc1)c1cc2c(cc1O)CCN(C1CCC1)CC2,3% (inactive)

# Test system: not listed separately
# Assay: inhibition of 3D7 malaria parasite growth – strain 3D7 (AID 2306);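 also: 0% = DMSO wells and 100% = chloroquine plus artemisinin control wells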
# Settings: P. falciparum 3D7 erythrocytic growth, LDH absorbance, 72 h; at 2 µM; hits give high values
row,Structure (SMILES),growth inhibition
1,Cc1cc(=O)[nH]c(/N=C(/N)NOCCCc2ccccc2)n1,100% (active)
2,NCCC(=O)Nc1ccc(-c2cnc3[nH]cc(-c4ccc(C(=O)O)cc4)c3c2)cn1,99% (active)
3,Cc1nc(N)nc(N)c1-c1ccc(Br)c([N+](=O)[O-])c1,95% (active)
4,O=[N+]([O-])c1ccccc1C=NNc1ccnc2cc(Cl)ccc12,101% (active)
5,Cc1cc(F)ccc1[C@H]1CNCCN1C(=O)N(C)C(C)(C)c1cc(C(F)(F)F)cc(C(F)(F)F)c1,101% (active)
6,CN1CCC(NCc2ccc(S(=O)(=O)Nc3ccc(Oc4cccc(Cl)c4)cc3)cc2)CC1,99% (active)
7,Cc1cc(N[C@@H](Cc2ccccc2)C(=O)NCc2cccs2)nc(NCCc2ccc(F)cc2)n1,100% (active)
8,COc1ccc([N+](=O)[O-])cc1N(Cc1ccccc1-c1ccccc1)S(=O)(=O)c1ccc(C(F)(F)F)cc1,96% (active)
9,O=C(Nc1ccc(CCN2CCC(c3nc(COCC(F)(F)F)c(-c4ccccc4)o3)CC2)cc1)c1ccc(F)cc1,86% (active)
10,CCCNCc1ccc(-c2ccc(CN(C(=O)c3nn(-c4ccccc4)nc3C)C3CCOCC3)cc2)nc1,98% (active)
11,CN(C)CCOc1cc(NC(=O)Nc2ccc(-c3ccccc3)cc2)ccc1I,101% (active)
12,CN1CCN(Cc2cccc(-c3ccc4c(Nc5ccc(Oc6ccccc6)cc5)ccnc4c3)c2)CC1,101% (active)
13,CN1CCN(c2ccc3nccc(CCN4CCC(NCc5ccc6c(n5)NC(=O)CO6)CC4)c3n2)CC1,97% (active)
14,CCCCCCN1CCCN(Cc2ccc(C(=O)Nc3ccc(C(C)C)cc3)cc2)CC1,93% (active)
15,CCOC(=O)c1c(C)n(-c2ccccc2)c2ccc(OC(=O)c3ccc(S(=O)(=O)N(CC)CC)cc3)cc12,94% (active)
16,CCCCNC(=O)[C@@H](NC(=O)c1ccc(O)c(-c2ccc(Cl)c(Cl)c2)c1)C(C)C,97% (active)
17,O=C(Cn1c(CCc2cccc(F)c2F)cc(=O)c2cccnc21)N(CCCn1ccnc1)Cc1ccc(-c2ccc(C(F)(F)F)cc2)cc1,96% (active)
18,CS(=O)(=O)n1c(CN2CCN(c3ncc(C(F)(F)F)cc3Cl)CC2)nc2ccccc21,83% (active)
19,CCOc1cc(C(=O)NC2CCN(Cc3ccccc3)C2)ccc1-c1nc2ccc(Cl)cc2[nH]1 (centres undefined),98% (active)
20,OC(CNCc1ccccc1OCc1ccccc1)c1cc(Br)cs1 (centres undefined),97% (active)

row,Structure (SMILES),growth inhibition
1,Cc1nc2nc(N)nc(N)c2c(C)c1Cc1ccccc1,95% (active)
2,Cc1cnc(CS(=O)c2nc3ccc(C(F)(F)F)cc3[nH]2)cc1OCc1ccccc1 (centres undefined),93% (active)
3,N#Cc1ccc(-c2ccc(C(=O)Nc3ccc4c(c3)CCN(C3CCC3)CC4)nc2)cn1,85% (active)
4,C[C@@H](CC1CCCCC1)OC(=O)N(C)[C@H]1CCN(C#N)C1,84% (active)
5,O=C(Cc1cccc(Cl)c1)N1CCc2cc3nccc(N4CCN5CCC[C@H]5C4)c3cc21,96% (active)
6,O=C(Nc1ccc(C(=O)N2CCN(CCN3CCN(c4cccc(C(F)(F)F)c4)CC3)CC2)cc1)c1cc(Cl)cc(Cl)c1,100% (active)
7,COc1ccc(NC(=O)Nc2cccc(-c3ccncc3)c2)cc1N1CCN(C)CC1,98% (active)
8,O=C(/C=C/c1ccc(Cl)c(Cl)c1)NCCCCN1CCCN(C(=O)Nc2ccc(F)c(Cl)c2)CC1,87% (active)
9,CS(=O)(=O)Nc1ccc2[nH]cc(C3CCN(CC(O)C4CCN(C(=O)/C=C/c5ccc(Cl)c(Cl)c5)CC4)CC3)c2c1 (centres undefined),101% (active)
10,CCCCCC1c2[nH]c3ccccc3c2CCN1C(=O)OCc1ccccc1 (centres undefined),93% (active)
11,O=C(NCCCCN1CCC(c2c[nH]c3ccc(-c4ccccc4)cc23)CC1)c1ccc(-c2ccccc2)cc1,97% (active)
12,O=C(NCc1ccc2c(c1)OCO2)c1nn(CCN2CCC(N3CCCC3)CC2)cc1-c1ccc(Cl)c(Cl)c1,94% (active)
13,CN1CCN(CCCCCCNc2c3ccccc3nc3ccccc23)CC1,101% (active)
14,CCN(CC)CCOC(=O)c1ccc(NC(=O)c2cn(-c3ccccc3)nc2-c2cccs2)cc1,100% (active)
15,CCN(CC)CCN(Cc1ccc(-c2ccc(C(F)(F)F)cc2)cc1)C(=O)CN1C(CCc2cccc(F)c2F)=NS(=O)(=O)c2ccccc21,101% (active)
16,CCN(CC)CCOc1ccc(N(Cc2ccc(C(C)(C)C)cc2)C(=O)c2ccc(Cc3ccccc3)cc2)cc1OC,99% (active)
17,Cc1cc(-c2nc3ccc(C(=N)N)cc3[nH]2)c(C)cc1-c1nc2ccc(C(=N)N)cc2[nH]1,96% (active)
18,O=C(Nc1ccc(Cl)cc1)Nc1cccc(-c2cc(CNCCc3ccccc3)oc2-c2ccncc2)c1,101% (active)
19,Cc1cc(O)c2c(c1)OC(C)(C)C=C2C1=CCN(Cc2ccccc2)CC1,96% (active)
20,O=S(=O)(c1ccc(OCc2ccc(Cl)cc2)cc1)c1cc2c(cc1O)CCN(C1CCC1)CC2,99% (active)
